# Assays:
# Assay in all cases: DAPPL (digital affinity profiling via proximity ligation, sequencing); 10 mM Tris-HCl pH 7.5, 50 mM NaCl, 1 mM DTT, 4% glycerol, room temperature, 30 min; GST-TFs on glutathione beads, 16-mer random dsDNA library, 0.1% formaldehyde crosslink after washing; high values mean tight binding
# FLI1 = molecular target: T1, FLI1 (Homo sapiens, UniProt Q01543 1-452); conditions: protein: recombinant; tags: N-terminal GST; dsDNA, one strand shown
# T1 sequence: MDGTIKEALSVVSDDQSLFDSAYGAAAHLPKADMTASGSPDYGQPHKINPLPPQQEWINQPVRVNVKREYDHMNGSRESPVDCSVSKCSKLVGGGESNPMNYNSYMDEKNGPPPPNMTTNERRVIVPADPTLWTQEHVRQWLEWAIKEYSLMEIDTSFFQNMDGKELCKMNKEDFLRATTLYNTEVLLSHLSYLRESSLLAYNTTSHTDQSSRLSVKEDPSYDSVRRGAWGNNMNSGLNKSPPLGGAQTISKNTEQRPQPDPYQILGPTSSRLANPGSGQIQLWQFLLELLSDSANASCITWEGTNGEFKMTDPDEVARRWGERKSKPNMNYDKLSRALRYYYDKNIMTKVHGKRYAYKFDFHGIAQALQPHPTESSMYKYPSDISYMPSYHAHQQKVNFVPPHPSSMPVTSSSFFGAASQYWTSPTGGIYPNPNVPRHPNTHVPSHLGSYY
# Method in brief: (§1)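 Each value of binding signal is a hexamer's read frequency for a factor divided by the same hexamer's frequency in the tag-only sample. Barcoded, bead-captured GST fusions of human transcription factors made in yeast were pooled with that sample and incubated with 200 nmole of a random double-stranded 16-mer DNA library in Tris/NaCl/DTT/glycerol buffer at room temperature for 30 min. Washing, 0.1% formaldehyde crosslinking, proximity ligation, PCR and Illumina NextSeq500 sequencing followed.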
# ELK1 = molecular target: T2, ELK1 (Homo sapiens, UniProt P19419 1-428); conditions: protein: recombinant; tags: N-terminal GST; dsDNA, one strand shown
# T2 sequence: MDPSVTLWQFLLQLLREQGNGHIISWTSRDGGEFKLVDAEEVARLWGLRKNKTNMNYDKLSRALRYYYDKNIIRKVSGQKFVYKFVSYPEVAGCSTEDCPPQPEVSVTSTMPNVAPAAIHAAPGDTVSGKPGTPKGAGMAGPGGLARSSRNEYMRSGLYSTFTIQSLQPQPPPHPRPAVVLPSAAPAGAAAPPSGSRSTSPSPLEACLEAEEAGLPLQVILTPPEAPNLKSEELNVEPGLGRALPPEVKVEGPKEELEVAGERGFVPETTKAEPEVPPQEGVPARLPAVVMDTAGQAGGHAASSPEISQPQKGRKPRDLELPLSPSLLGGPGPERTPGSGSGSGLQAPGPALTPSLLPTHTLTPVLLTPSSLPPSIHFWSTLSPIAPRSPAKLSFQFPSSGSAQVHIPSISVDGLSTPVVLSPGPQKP
# Method in brief: as §1
# GABPA = molecular target: T3, GABPA (Homo sapiens, UniProt Q06546 1-454); conditions: protein: recombinant; tags: N-terminal GST; dsDNA, one strand shown
# T3 sequence: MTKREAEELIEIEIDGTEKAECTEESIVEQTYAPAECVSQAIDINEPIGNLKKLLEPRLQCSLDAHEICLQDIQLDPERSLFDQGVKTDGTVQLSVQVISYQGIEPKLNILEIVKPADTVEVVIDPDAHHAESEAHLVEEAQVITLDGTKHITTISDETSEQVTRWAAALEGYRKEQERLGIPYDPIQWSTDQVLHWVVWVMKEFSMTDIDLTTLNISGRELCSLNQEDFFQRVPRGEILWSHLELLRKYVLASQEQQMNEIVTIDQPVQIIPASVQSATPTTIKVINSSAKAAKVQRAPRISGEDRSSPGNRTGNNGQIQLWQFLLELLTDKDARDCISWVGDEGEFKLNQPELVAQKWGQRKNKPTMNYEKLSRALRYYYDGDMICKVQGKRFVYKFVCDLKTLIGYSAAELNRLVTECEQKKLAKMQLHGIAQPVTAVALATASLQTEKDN
# Method in brief: as §1
# ERG = molecular target: T4, ERG (Homo sapiens, UniProt P11308 1-479); conditions: protein: recombinant; tags: N-terminal GST; dsDNA, one strand shown
# T4 sequence: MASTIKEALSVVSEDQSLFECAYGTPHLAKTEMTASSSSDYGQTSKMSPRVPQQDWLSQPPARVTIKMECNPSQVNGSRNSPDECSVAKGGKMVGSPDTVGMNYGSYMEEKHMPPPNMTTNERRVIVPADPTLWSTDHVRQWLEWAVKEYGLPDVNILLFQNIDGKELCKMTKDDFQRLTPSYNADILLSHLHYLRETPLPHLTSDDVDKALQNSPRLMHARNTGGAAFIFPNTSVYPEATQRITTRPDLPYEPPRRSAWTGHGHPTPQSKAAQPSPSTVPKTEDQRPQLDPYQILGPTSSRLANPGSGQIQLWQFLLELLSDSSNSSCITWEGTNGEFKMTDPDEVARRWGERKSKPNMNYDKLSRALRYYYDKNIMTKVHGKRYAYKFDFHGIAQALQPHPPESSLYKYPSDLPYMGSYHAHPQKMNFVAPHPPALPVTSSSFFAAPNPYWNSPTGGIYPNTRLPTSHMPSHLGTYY
# Method in brief: as §1
# ELF1 = ELF1 (Homo sapiens, UniProt P32519 1-619); conditions: protein: recombinant; tags: N-terminal GST; dsDNA, one strand shown
# Sequence of ELF1 (P32519 whole entry): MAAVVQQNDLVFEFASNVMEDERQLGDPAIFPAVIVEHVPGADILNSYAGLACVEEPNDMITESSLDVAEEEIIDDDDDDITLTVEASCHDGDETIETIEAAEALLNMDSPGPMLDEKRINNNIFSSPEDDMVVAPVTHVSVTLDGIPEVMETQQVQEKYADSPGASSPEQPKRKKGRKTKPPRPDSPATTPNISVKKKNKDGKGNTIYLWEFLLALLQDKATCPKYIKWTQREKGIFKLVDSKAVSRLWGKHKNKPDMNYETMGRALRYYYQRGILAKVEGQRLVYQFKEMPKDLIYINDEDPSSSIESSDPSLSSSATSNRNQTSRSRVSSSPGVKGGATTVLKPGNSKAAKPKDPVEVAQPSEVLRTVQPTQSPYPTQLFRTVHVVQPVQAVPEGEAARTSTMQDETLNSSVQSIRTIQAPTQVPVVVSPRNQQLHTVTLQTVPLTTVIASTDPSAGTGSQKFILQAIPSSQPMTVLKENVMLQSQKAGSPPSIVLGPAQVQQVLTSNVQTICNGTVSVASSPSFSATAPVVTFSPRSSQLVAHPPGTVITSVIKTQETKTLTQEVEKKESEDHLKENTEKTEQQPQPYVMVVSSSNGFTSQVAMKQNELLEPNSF
# Method in brief: as §1
# EHF = molecular target: T5, EHF (Homo sapiens, UniProt Q9NZC4 1-300); conditions: protein: recombinant; tags: N-terminal GST; dsDNA, one strand shown
# T5 sequence: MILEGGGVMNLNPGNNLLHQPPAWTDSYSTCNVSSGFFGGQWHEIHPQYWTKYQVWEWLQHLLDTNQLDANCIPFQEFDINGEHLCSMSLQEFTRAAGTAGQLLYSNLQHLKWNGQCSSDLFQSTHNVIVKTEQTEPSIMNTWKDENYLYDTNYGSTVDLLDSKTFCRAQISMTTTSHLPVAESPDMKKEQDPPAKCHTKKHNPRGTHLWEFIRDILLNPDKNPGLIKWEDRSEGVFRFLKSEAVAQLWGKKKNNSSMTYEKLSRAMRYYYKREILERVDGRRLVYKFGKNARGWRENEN
# Method in brief: as §1
# SPI1 = SPI1 (Homo sapiens, UniProt P17947 1-270); conditions: protein: recombinant; tags: N-terminal GST; dsDNA, one strand shown
# Method in brief: as §1
# SPIB = SPIB (Homo sapiens, UniProt Q01892 1-262); conditions: protein: recombinant; tags: N-terminal GST; dsDNA, one strand shown
# Sequence of SPIB (Q01892 whole entry): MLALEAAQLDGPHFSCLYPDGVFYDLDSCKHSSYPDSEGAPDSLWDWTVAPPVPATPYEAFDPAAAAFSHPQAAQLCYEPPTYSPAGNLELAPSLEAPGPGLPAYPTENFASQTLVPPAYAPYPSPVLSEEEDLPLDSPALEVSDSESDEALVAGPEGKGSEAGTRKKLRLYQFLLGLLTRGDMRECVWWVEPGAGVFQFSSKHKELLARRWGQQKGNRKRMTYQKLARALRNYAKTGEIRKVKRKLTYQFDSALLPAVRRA
# Method in brief: as §1
# ELK3 = molecular target: T6, ELK3 (Homo sapiens, UniProt P41970 1-407); conditions: protein: recombinant; tags: N-terminal GST; dsDNA, one strand shown
# T6 sequence: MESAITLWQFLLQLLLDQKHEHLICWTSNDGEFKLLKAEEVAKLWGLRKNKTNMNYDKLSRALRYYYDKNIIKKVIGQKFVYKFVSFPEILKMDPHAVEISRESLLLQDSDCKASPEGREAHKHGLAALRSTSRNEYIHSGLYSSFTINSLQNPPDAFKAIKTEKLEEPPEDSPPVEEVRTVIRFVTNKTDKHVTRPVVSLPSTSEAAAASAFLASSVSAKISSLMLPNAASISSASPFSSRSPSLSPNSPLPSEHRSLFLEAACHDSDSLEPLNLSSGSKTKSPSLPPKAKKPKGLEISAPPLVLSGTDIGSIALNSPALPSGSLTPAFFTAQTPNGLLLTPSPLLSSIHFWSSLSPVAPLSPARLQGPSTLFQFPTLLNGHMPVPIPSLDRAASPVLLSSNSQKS
# Method in brief: as §1
# FEV = molecular target: T7, FEV (Homo sapiens, UniProt Q99581 1-238); conditions: protein: recombinant; tags: N-terminal GST; dsDNA, one strand shown
# T7 sequence: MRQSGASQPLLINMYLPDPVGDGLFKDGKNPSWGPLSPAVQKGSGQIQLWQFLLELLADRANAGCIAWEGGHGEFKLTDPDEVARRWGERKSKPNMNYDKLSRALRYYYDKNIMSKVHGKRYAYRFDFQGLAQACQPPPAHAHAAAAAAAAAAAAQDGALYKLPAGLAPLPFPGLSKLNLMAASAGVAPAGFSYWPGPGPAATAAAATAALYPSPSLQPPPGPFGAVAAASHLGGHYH
# Method in brief: as §1
# ETV5 = ETV5 (Homo sapiens, UniProt P41161 1-510); conditions: protein: recombinant; tags: N-terminal GST; dsDNA, one strand shown
# Sequence of ETV5 (P41161 whole entry): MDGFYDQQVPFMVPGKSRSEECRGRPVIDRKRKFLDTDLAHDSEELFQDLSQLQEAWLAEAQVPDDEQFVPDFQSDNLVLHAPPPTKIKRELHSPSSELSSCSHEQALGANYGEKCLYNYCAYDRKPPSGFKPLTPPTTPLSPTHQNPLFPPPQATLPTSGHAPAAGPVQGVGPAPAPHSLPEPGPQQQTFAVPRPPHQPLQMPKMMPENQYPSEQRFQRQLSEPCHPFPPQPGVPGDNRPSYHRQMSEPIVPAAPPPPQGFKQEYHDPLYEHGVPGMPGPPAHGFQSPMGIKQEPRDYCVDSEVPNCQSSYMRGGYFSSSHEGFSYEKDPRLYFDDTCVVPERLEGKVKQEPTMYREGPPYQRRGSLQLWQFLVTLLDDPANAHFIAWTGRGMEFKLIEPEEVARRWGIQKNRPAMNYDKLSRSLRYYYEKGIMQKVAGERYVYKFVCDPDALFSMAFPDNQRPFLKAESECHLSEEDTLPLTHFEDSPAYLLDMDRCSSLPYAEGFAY
# Method in brief: as §1
# HSF1 = HSF1 (Homo sapiens, UniProt Q00613 1-529); conditions: protein: recombinant; tags: N-terminal GST; chain copies: 3; dsDNA, one strand shown
# Sequence of HSF1 (Q00613 whole entry): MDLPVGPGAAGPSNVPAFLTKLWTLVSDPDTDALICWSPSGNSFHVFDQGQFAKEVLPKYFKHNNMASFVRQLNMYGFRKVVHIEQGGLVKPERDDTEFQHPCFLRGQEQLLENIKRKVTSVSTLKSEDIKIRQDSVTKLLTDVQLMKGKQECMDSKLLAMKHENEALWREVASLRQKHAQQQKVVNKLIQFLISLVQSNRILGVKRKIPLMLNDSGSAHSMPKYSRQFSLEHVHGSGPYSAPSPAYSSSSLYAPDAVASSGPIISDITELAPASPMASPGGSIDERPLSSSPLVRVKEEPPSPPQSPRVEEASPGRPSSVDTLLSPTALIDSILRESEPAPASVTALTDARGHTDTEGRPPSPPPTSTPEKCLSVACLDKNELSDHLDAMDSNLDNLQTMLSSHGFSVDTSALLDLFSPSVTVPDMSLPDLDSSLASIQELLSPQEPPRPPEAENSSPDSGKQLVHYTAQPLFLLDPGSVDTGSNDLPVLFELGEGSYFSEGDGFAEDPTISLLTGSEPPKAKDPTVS
# Method in brief: as §1
# SPIC = molecular target: T8, SPIC (Homo sapiens, UniProt Q8N5J4 1-248); conditions: protein: recombinant; tags: N-terminal GST; dsDNA, one strand shown
# T8 sequence: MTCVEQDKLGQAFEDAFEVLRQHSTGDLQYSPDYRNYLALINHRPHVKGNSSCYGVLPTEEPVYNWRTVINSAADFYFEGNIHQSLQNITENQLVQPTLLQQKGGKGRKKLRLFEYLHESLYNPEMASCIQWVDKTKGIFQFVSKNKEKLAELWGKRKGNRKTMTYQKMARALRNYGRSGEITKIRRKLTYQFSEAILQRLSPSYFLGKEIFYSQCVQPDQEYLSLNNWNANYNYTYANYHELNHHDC
# Method in brief: as §1
# ELF4 = ELF4 (Homo sapiens, UniProt Q99607 1-663); conditions: protein: recombinant; tags: N-terminal GST; dsDNA, one strand shown
# Sequence of ELF4 (Q99607 whole entry): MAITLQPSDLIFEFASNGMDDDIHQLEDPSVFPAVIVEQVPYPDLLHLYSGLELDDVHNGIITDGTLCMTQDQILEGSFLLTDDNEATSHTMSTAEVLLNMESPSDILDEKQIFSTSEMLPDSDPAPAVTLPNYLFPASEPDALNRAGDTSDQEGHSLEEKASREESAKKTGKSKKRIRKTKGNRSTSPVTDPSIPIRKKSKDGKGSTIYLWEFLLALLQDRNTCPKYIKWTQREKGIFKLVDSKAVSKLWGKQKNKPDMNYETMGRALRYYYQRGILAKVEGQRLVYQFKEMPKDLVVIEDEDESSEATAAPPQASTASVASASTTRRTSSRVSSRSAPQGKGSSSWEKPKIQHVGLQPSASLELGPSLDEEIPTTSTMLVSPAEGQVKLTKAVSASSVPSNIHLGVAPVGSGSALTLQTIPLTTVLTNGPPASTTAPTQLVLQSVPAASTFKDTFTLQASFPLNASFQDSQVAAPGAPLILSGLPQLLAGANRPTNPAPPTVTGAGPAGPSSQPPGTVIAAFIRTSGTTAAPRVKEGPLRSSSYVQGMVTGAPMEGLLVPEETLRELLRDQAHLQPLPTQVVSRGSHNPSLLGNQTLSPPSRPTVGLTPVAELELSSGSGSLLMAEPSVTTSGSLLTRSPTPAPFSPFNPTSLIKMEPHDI
# Method in brief: as §1
# ELK4 = molecular target: T9, ELK4 (Homo sapiens, UniProt P28324-2 1-405); conditions: protein: recombinant; tags: N-terminal GST; dsDNA, one strand shown
# T9 sequence: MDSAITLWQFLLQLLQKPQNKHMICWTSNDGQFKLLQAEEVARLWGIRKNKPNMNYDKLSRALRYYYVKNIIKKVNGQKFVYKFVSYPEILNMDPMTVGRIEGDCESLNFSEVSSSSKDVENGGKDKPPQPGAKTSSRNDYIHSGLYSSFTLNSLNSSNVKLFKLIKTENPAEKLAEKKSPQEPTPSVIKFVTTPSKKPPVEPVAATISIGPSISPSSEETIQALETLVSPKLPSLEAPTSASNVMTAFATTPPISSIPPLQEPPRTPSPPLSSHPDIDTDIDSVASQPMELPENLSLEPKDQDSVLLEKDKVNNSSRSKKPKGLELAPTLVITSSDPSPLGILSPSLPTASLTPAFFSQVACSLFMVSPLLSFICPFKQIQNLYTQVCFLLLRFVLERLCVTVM
# Method in brief: as §1
# ETV2 = molecular target: T10, ETV2 (Homo sapiens, UniProt O00321 1-342); conditions: protein: recombinant; tags: N-terminal GST; dsDNA, one strand shown
# T10 sequence: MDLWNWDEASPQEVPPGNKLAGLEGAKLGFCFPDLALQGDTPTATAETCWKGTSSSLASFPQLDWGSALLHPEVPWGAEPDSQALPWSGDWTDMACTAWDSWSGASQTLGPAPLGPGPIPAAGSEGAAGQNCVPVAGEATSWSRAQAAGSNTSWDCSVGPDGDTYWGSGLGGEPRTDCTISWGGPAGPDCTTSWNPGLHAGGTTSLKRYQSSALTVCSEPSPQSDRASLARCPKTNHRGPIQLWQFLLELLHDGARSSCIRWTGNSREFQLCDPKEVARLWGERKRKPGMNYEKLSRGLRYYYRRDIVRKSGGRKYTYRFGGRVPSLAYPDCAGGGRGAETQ
# Method in brief: as §1
# ELF3 = molecular target: T11, ELF3 (Homo sapiens, UniProt P78545 1-371); conditions: protein: recombinant; tags: N-terminal GST; dsDNA, one strand shown
# T11 sequence: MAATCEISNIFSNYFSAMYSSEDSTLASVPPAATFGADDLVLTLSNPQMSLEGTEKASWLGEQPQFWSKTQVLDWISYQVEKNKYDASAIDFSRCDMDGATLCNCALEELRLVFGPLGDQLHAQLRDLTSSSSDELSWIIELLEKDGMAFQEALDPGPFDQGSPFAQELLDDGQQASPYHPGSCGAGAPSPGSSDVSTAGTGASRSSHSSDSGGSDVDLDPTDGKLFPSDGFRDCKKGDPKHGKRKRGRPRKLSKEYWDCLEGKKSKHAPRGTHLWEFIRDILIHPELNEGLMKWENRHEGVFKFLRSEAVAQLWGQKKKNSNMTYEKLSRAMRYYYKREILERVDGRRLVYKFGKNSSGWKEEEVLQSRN
# Method in brief: as §1
# CRX = CRX (Homo sapiens, UniProt O43186 1-299); conditions: protein: recombinant; tags: N-terminal GST; dsDNA, one strand shown
# Sequence of CRX (O43186 whole entry): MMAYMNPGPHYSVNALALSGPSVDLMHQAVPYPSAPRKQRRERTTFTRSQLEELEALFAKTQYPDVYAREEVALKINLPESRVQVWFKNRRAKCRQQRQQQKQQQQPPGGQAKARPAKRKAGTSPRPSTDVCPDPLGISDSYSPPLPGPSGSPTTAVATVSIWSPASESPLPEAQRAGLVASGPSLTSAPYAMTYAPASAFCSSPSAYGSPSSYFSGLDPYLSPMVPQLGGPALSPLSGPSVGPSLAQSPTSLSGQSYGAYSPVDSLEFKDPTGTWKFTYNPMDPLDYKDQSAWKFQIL
# Method in brief: as §1
# ETV1 = ETV1 (Homo sapiens, UniProt P50549 1-477); conditions: protein: recombinant; tags: N-terminal GST; dsDNA, one strand shown
# Sequence of ETV1 (P50549 whole entry): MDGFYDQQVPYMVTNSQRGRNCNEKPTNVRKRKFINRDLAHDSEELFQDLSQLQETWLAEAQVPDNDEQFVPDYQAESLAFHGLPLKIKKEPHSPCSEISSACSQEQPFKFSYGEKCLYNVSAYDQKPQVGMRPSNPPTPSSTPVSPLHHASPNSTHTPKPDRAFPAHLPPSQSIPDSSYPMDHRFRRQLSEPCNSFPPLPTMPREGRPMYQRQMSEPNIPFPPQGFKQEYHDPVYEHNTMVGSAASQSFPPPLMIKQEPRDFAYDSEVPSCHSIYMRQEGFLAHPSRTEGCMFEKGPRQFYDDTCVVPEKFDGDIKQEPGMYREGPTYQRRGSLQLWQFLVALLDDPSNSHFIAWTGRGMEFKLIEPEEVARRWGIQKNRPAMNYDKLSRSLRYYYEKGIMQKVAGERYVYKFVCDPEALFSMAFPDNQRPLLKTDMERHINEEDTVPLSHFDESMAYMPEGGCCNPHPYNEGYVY
# Method in brief: as §1
sequence,measurement,setting,value
CTTATT,binding signal,FLI1,"1.61 fold enrichment (6-mer frequency, TF over GST control)"
same,binding signal,ELK1,"1.39 fold enrichment (6-mer frequency, TF over GST control)"
same,binding signal,GABPA,"1.41 fold enrichment (6-mer frequency, TF over GST control)"
same,binding signal,ERG,"1.53 fold enrichment (6-mer frequency, TF over GST control)"
same,binding signal,ELF1,"1.5 fold enrichment (6-mer frequency, TF over GST control)"
same,binding signal,EHF,"1.48 fold enrichment (6-mer frequency, TF over GST control)"
same,binding signal,SPI1,"1.61 fold enrichment (6-mer frequency, TF over GST control)"
same,binding signal,SPIB,"1.44 fold enrichment (6-mer frequency, TF over GST control)"
same,binding signal,ELK3,"1.59 fold enrichment (6-mer frequency, TF over GST control)"
same,binding signal,FEV,"1.46 fold enrichment (6-mer frequency, TF over GST control)"
same,binding signal,ETV5,"1.42 fold enrichment (6-mer frequency, TF over GST control)"
same,binding signal,HSF1,"1.87 fold enrichment (6-mer frequency, TF over GST control)"
same,binding signal,SPIC,"1.62 fold enrichment (6-mer frequency, TF over GST control)"
same,binding signal,ELF4,"1.43 fold enrichment (6-mer frequency, TF over GST control)"
same,binding signal,ELK4,"1.49 fold enrichment (6-mer frequency, TF over GST control)"
same,binding signal,ETV2,"1.5 fold enrichment (6-mer frequency, TF over GST control)"
same,binding signal,ELF3,"1.51 fold enrichment (6-mer frequency, TF over GST control)"
same,binding signal,CRX,"2.55 fold enrichment (6-mer frequency, TF over GST control)"
same,binding signal,ETV1,"1.52 fold enrichment (6-mer frequency, TF over GST control)"

# Reference: PMC7862700, “An all-to-all approach to the identification of sequence-specific readers for epigenetic DNA modifications on cytosine”
